Activity calls are given as the source filed them. How the calls were made is not given here.

One may read the inhibition as the relative decrease from the control value, in per cent.

The experiment is described as follows: Brca1-Bard1 BiLC signal decrease – luminescence, single concentration, counter-screen for Mdm2/MdmX interaction inhibitor project, confirmation (AID 504668). Conditions: Brca1/Bard1 bimolecular luciferase complementation counterscreen, at 8 µM, stronger effect = higher value. For orientation: Counterscreens check selectivity or assay interference.
Consider `CCCN(CCC)c1nc(-c2ccccn2)nc2ccccc12`, for which the inhibition was 24.6% (active).

As for `CC(C)(C)C(=O)N1CCN(c2ccc(NC(=O)c3ccc([N+](=O)[O-])o3)cc2)CC1`, the inhibition is 30.5% (active).

Turning to `CC(=O)NC(c1cccs1)c1cc(F)c2cccnc2c1O` (stereo not given), the inhibition is 30.4% (active).

For the molecule `O=C(NCCCO)c1c(O)c2cccc3c2n(c1=O)CCC3`, the inhibition was 24.6% (active).

For the molecule `O=C(Nc1cccc([N+](=O)[O-])c1)c1cc2ccccc2cc1O`, the inhibition is 31% (active).

Regarding `COc1ccc(-c2csc(NC(=S)NC(=O)c3ccco3)n2)cc1Br`, the inhibition was 23.1% (active).

For `C#CCOCCOCCOCCNc1nc(N2CCN(C(=O)CCCCCCCCCCNC(=O)[C@H](CO)n3cc(CCCSC)nn3)CC2)nc(N2CCN(C(=O)CCCCCCCCCCNC(=O)[C@H](CCCCN)n3cc(C[C@@H](C)CC)nn3)CC2)n1`, the inhibition was 26.6% (active).

`O=C(CCCN1C(=O)/C(=C\c2cccc(Br)c2)SC1=S)Nc1cccnc1`: the inhibition is 24.4% (active).

Turning to `Cc1nc(SCc2nc3cc(Cl)c(F)cc3[nH]2)c2oc3ccccc3c2n1`, the inhibition is 31.6% (active).

Regarding `O=C(N/N=C/c1ccc(O)cc1O)c1ccc(CN2C(=O)c3cccc4cccc2c34)cc1`, the inhibition is 29.2% (active).

In the case of `CCCCCCCCCn1ccc(=N)cc1`, the inhibition was 23.6% (active).

As to `COc1ccc(-c2oc3cc(OC)c(O)c(OC)c3c(=O)c2OC)cc1O`, the inhibition is 28.4% (active).

In the case of `Cc1ccc(-c2cnc(C3CC3)o2)cc1S(=O)(=O)Nc1ccccc1`, the inhibition was 33.6% (active).

With `O=C(CN1C(=O)/C(=C/c2ccccc2)SC1=S)N1CCN(CCc2ccccn2)CC1`, the inhibition was 24.3% (active).

On to `COc1ccccc1C(NC(C)=O)c1cc(Cl)c2cccnc2c1O` (stereo not given), for which the inhibition is 31.2% (active).

As for `O=C(c1ccc(S(=O)(=O)c2ccc(F)cc2)c([N+](=O)[O-])c1)N1CCCCCC1`, the inhibition is 30.1% (active).

In the case of `O=C(NC(Cc1c[nH]c2ccccc12)C(=O)Nc1ccc(OC(F)(F)F)cc1)c1cccs1` (stereo not given), the inhibition was 25.7% (active).

On to `Cc1cc(C)c(S(=O)(=O)N2CCCCC2CCNC(=O)C(=O)NC2CC2)c(C)c1` (stereo not given), for which the inhibition is 25.4% (active).

With `S=C(Nc1ccc(Cl)c(Cl)c1)NC1CCN(Cc2ccccc2)CC1`, the inhibition is 28.5% (active).

For `CN(CC(=O)Nc1ccccc1Cl)C(=O)COC(=O)c1nc(Cl)c(Cl)c(Cl)c1Cl`, the inhibition is 30.8% (active).

As for `COc1ccc(NS(=O)(=O)c2cc(NC(=O)c3ccc(Cl)cc3)ccc2N2CCOCC2)cc1`, the inhibition was 26.8% (active).

As to `CC(C)(C)c1cc(C(=O)N/N=C/c2ccccc2O)n(-c2ccccc2)n1`, the inhibition is 28.9% (active).

With `CCC(=O)NC(c1ccccc1OC)c1ccc2cccnc2c1O` (stereo not given), the inhibition is 32.5% (active).

Regarding `CC(=O)OC[C@H]1O[C@@H](n2ncc(=O)[nH]c2=O)[C@H](OC(C)=O)[C@@H]1OC(C)=O`, the inhibition is 31.6% (active).

Turning to `COc1ccc(Nc2ncnc3ccc(Br)cc23)cc1OC`, the inhibition is 30.5% (active).

Consider `Cc1cc(NC(=O)/C=C/C(=O)N(c2ccccc2C)C(C(=O)NC2CCCC2)c2ccc(F)cc2)no1` (stereo not given), for which the inhibition was 28.7% (active).

In the case of `Cc1conc1NC(c1cccs1)c1ccc2cccnc2c1O` (stereo not given), the inhibition was 31.8% (active).

As to `CCN1/C(=C/C=C/c2oc3ccc4ccccc4c3[n+]2CC)Oc2ccc3ccccc3c21`, the inhibition is 28.6% (active).

In the case of `Oc1ccc(/C=N/Nc2nc(-c3ccccc3F)nc3ccccc23)c(O)c1`, the inhibition is 31% (active).

Turning to `CN1C(=O)/C(=C\c2cc(N=Nc3ccccc3)ccc2O)SC1=S`, the inhibition is 34.4% (active).

As for `Cc1ccc(Cc2c(C)c(C#N)c3[nH]c4ccccc4n3c2=O)cc1`, the inhibition is 35.8% (active).

On to `O=C(COc1ccc(F)cc1Cl)Nc1nc(-c2ccccn2)cs1`, for which the inhibition was 33.8% (active).

Turning to `CCOc1ccccc1CNC(=O)C1CCCN(c2nnc(C)c3c(C)n(-c4ccccc4)nc23)C1` (stereo not given), the inhibition is 33.6% (active).

For `COc1ccc(-n2nc(C(=O)c3cccs3)cc(-c3nc4ccccc4[nH]3)c2=N)cc1`, the inhibition is 30.8% (active).

On to `Cc1ccc(OC(F)F)c(NC(=O)Nc2cccc(C(F)(F)F)c2)c1`, for which the inhibition is 23.7% (active).

In the case of `O=C1/C(=C/c2ccc(F)cc2)SC(=S)N1CCCC(=O)N1CCCCC1CCO` (stereo not given), the inhibition was 23.7% (active).

For the molecule `Cc1sc2ncnc(N3CCC(C(=O)N(C)CC(=O)Nc4ccc(Cl)c(C(F)(F)F)c4)CC3)c2c1C`, the inhibition was 29% (active).

`COc1cc(/C=C/c2ccc3cccc(O)c3n2)cc(OC)c1OC`: the inhibition is 27.2% (active).

Take `S=c1[nH]nc(-c2cc(-c3ccccc3)n[nH]2)n1/N=C/C(Br)=C/c1ccccc1`: the inhibition is 24.2% (active).

On to `Cc1cc(C(=O)Nc2ccc(Cl)cc2)c(C)n1-c1ccccc1`, for which the inhibition was 30.6% (active).

Source of the values: PubChem BioAssay.
